Data taken from the supplement of paper PMC13380429.
Structures can show the parent of a compound that is named as a salt.

Tested on: Vero E6 infected with SARS-CoV-2
Assay: inhibition of SARS-CoV-2 cytopathic effect; higher = more antiviral protection, active = above 15
Conditions: 48 h

Measured: inhibition of SARS-CoV-2 cytopathic effect

CC(C)C[C@@H](C(=O)N[C@H](C(=O)OC1CCCC1)c1ccccc1)[C@H](O)C(=O)NO [tosedostat]
inactive: 1 nM 3.34% | 8.33 nM 6.05% | 100 nM -1.49% | 833.33 nM 3.93% | 10000 nM 4.94%

c1ccc2sc(SN3CCOCC3)nc2c1 [N-oxydiethylenebenzothiazole-2-sulfenamide]
inactive: 1 nM -2.53% | 8.33 nM -1.68% | 100 nM -1.37% | 833.33 nM 0.03% | 10000 nM -1.24%

CCCCCCCCCCC(CO)CCCCCCCC (stereo not given) [2-octyldodecan-1-ol]
inactive: 1 nM 1.79% | 8.33 nM -0.7% | 100 nM 0.48% | 833.33 nM 0.76% | 10000 nM 0.34%

Nc1nnc(Sc2ncc([N+](=O)[O-])s2)s1
inactive: 1 nM 3.57% | 8.33 nM -1.18% | 100 nM -0.27% | 833.33 nM -2.43% | 10000 nM -20.9%

C=CCc1ccc(O)c(-c2ccc(O)c(CC=C)c2)c1 [honokiol]
inactive: 1 nM 0.73% | 8.33 nM -0.89% | 100 nM -1.94% | 833.33 nM -0.06% | 10000 nM -0.26%

CNC(=O)c1nn(C)c2c1C(C)(C)Cc1cnc(Nc3ccc(N4CCN(C)CC4)cc3)nc1-2
inactive: 1 nM 0.32% | 8.33 nM 0.79% | 100 nM 1.17% | 833.33 nM -4.6% | 10000 nM -10.3%

COc1ccccc1NC(=O)OCC1CCN(C(=O)OC(C)(C)C)CC1
inactive: 1 nM 0.55% | 8.33 nM -0.78% | 100 nM 1.48% | 833.33 nM -0.14% | 10000 nM 0.81%

C[C@@H](N)Cc1c[nH]c2ccc(O)cc12 [alpha-methylserotonin]
inactive: 1 nM -0.1% | 8.33 nM -1.31% | 100 nM -1.23% | 833.33 nM -0.05% | 10000 nM -3.72%

C=CCSCC1Nc2cc(Cl)c(S(N)(=O)=O)cc2S(=O)(=O)N1 (stereo not given) [althiazide]
inactive: 1 nM 0.54% | 8.33 nM 0.99% | 100 nM -0.07% | 833.33 nM -0.46% | 10000 nM 0.04%

CCSC(=N)N [EIT-hydrobromide]
inactive: 1 nM 0.03% | 8.33 nM -1.2% | 100 nM -0.94% | 833.33 nM -0.69% | 10000 nM -1.4%

Cc1c(N)nc([C@H](CC(N)=O)NC[C@H](N)C(N)=O)nc1C(=O)N[C@H](C(=O)N[C@H](C)[C@@H](O)[C@H](C)C(=O)N[C@H](C(=O)NCCc1nc(-c2nc(C(=O)NCCCNCCCCN)cs2)cs1)[C@@H](C)O)[C@@H](O[C@@H]1O[C@@H](CO)[C@@H](O)[C@H](O)[C@@H]1O[C@@H]1O[C@H](CO)[C@@H](O)[C@H](OC(N)=O)[C@@H]1O)c1cnc[nH]1 [bleomycetin]
inactive: 1 nM 5.02% | 8.33 nM -0.49% | 100 nM -7.1% | 833.33 nM -8.93% | 10000 nM -22.7%

CCn1c2ccccc2c2cc(CNCc3ccccc3OC)ccc21
inactive: 1 nM 3.14% | 8.33 nM 2.16% | 100 nM 0.25% | 833.33 nM -1.14% | 10000 nM -6.1%

Oc1ccc(C2CNCCc3c2cc(O)c(O)c3Cl)cc1 (stereo not given) [fenoldopam]
inactive: 1 nM 5.49% | 8.33 nM 1.3% | 100 nM 4.35% | 833.33 nM 0.98% | 10000 nM -5.61%

CC(C)(C)CC(C)(C)c1ccc(O)c(Cc2ccc(Cl)cc2Cl)c1 [clofoctol]
inactive: 1 nM 3.11% | 8.33 nM 0.06% | 100 nM 2.41% | 833.33 nM 3.05% | 10000 nM -0.97%

CN(C)C(=O)Oc1cccc([N+](C)(C)C)c1 [neostigmine]
inactive: 1 nM 1.41% | 8.33 nM 0.51% | 100 nM 0.73% | 833.33 nM -1.4% | 10000 nM -0.84%

CSc1nc(-c2ccc(F)cc2)c(-c2ccnc(N[C@@H](C)c3ccccc3)c2)[nH]1
inactive: 1 nM -3.63% | 8.33 nM -2.6% | 100 nM -5.98% | 833.33 nM -4.77% | 10000 nM 1.96%

Cc1cccc(C)c1NC(=O)C1CCCCN1C (stereo not given) [mepivacaine]
inactive: 1 nM -3.62% | 8.33 nM -1.78% | 100 nM -2.27% | 833.33 nM -0.18% | 10000 nM 0.81%

CCc1c(C(=O)NCCc2ccc(N3CCCCC3)cc2)[nH]c2ccc(Cl)cc12
inactive: 1 nM 1.1% | 8.33 nM 2.93% | 100 nM 4.96% | 833.33 nM 2.28% | 10000 nM -2.19%
